Holding throughout (details): mRNA level, 48 h; actives raise or lower the signal
Read-out in assay [1]: Cyclin Dependent Kinase Inhibitor 1A (CDKN1A), CDKN1A (gene 1026)
Briefly: LTEA_HepaRG_CDKN1A: Life Technologies and Expression Analysis (LTEA) Assay for Cyclin Dependent Kinase Inhibitor 1A (CDKN1A) using HepaRG (AID 2283450). The method, boiled down:
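Cryopreserved HepaRG cells were plated and cultured 48 h, then switched to serum-free induction medium. Chemicals (eight half-log concentrations, top 100 uM, 0.5% DMSO) were applied for 48 h. Lysates underwent qRT-PCR for CDKN1A with housekeeping normalization.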

Read-out in assay [2]: Cyclin D1 (CCND1), CCND1 (gene 595)
The experiment in a line: LTEA_HepaRG_CCND1: Life Technologies and Expression Analysis (LTEA) Assay for Cyclin D1 (CCND1) using HepaRG (AID 2283451).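 On AC50: TaqMan qRT-PCR transcript level normalised to ACTB GAPDH and POLR2A housekeeping genes.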 In outline: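 Human liver HepaRG line; 48 h dosing, 8 conc. ≤100 uM, 0.5% DMSO; TaqMan qRT-PCR mRNA, 3 housekeeping genes; bidirectional curve fit vs DMSO.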

Read-out in assay [3]: catalase (CAT), CAT (gene 847)
The experiment in a line: LTEA_HepaRG_CAT: Life Technologies and Expression Analysis (LTEA) Assay for catalase (CAT) using HepaRG (AID 2283452).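 On AC50: TaqMan qRT-PCR signal normalized to ACTB GAPDH and POLR2A housekeeping genes.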 The method, boiled down: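 Differentiated HepaRG cells in serum-free induction medium were dosed 48 h in duplicate, eight half-log concentrations from 100 uM in 0.5% DMSO. Transcript measured by TaqMan qRT-PCR, normalised to ACTB/GAPDH/POLR2A, fitted bidirectionally against DMSO.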

Read-out in assay [4]: flavin-containing dimethylaniline monooxygenases 3 (FMO3), FMO3 (gene 2328)
The experiment in a line: LTEA_HepaRG_FMO3: Life Technologies and Expression Analysis (LTEA) Assay for flavin-containing dimethylaniline monooxygenases 3 (FMO3) using HepaRG (AID 2283453).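 On AC50: FMO3 transcript by TaqMan qRT-PCR normalized to ACTB GAPDH and POLR2A.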 In outline:
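HepaRG, 48 h exposure, 8-pt half-log series from 100 uM, 0.5% DMSO vehicle, duplicates; FMO3 transcript by Fluidigm TaqMan qRT-PCR, housekeeping-normalized; gain/loss fit vs DMSO.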

Read-out in assay [5]: Cytochrome P450 (CYP1A1), CYP1A1 (gene 1543)
The experiment in a line: LTEA_HepaRG_CYP1A1: Life Technologies and Expression Analysis (LTEA) Assay for Cytochrome P450 (CYP1A1) using HepaRG (AID 2283454). In outline:
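Induction of CYP1A1 mRNA in a human hepatic cell line was measured 48 h after dosing, with 1 mM phenobarbital as induction positive control and 0.5% DMSO vehicle as baseline for bidirectional curve fitting.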

Read-out in assay [6]: CFLAR gene, CFLAR (gene 8837)
Briefly: LTEA_HepaRG_CFLAR: Life Technologies and Expression Analysis (LTEA) Assay for CFLAR gene using HepaRG (AID 2283455). The method, boiled down: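 HepaRG cells were plated for 48 h, switched to serum-free induction medium, then exposed in duplicate for 48 h to 8 concentrations (top 100 uM, half-log steps, 0.5% DMSO). CFLAR mRNA was measured by qRT-PCR, normalized to ACTB, GAPDH and POLR2A.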

Read-out in assay [7]: Forkhead box O1 (FOXO1), FOXO1 (gene 2308)
Briefly: LTEA_HepaRG_FOXO1: Life Technologies and Expression Analysis (LTEA) Assay for Forkhead box O1 (FOXO1) using HepaRG (AID 2283456). The method, boiled down: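 Differentiated human HepaRG cells in serum-free induction medium were exposed in duplicate for 48 h to eight half-log concentrations (top 100 uM, 0.5% DMSO). FOXO1 mRNA was measured by TaqMan qRT-PCR, normalised to ACTB, GAPDH and POLR2A, and fitted bidirectionally against DMSO.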

Read-out in assay [8]: growth arrest and DNA damage 45 (GADD45A), GADD45A (gene 1647)
Briefly: LTEA_HepaRG_GADD45A: Life Technologies and Expression Analysis (LTEA) Assay for growth arrest and DNA damage 45 (GADD45A) using HepaRG (AID 2283458). In outline: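 Human HepaRG liver cells are treated in duplicate for 48 h with chemicals in 0.5% DMSO, highest concentration 100 uM. Expression is read by qRT-PCR and analyzed in both directions against vehicle.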

Read-out in assay [9]: Forkhead box O3 (FOXO3), FOXO3 (gene 2309)
Briefly: LTEA_HepaRG_FOXO3: Life Technologies and Expression Analysis (LTEA) Assay for Forkhead box O3 (FOXO3) using HepaRG (AID 2283459). The method, boiled down: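 Differentiated human HepaRG cells in serum-free induction medium were exposed in duplicate for 48 h to eight half-log concentrations up to 100 uM in 0.5% DMSO. FOXO3 mRNA was quantified by qRT-PCR, normalized to ACTB, GAPDH and POLR2A, with bidirectional fitting versus DMSO.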

SMILES strings stand for the structures. Values joined by “and” are separate entries in the source; they are usually repeats but may differ in a detail not shown here. Equal values may be shown once. Active and inactive are the calls of the source. How the source made its calls: active means hit-call score of the fitted dose curve at least 0.9, where 1 is the maximum; inactive means score below 0.9.

The AC50 is the midpoint of the concentration-response curve, whichever way the signal moves.

In the case of `O=C1c2ccccc2C(=O)N1SC(Cl)(Cl)Cl`, the outcome in [1], in assay [2], in [3], in [4], in [5] and in assay [6] was inactive. For the same compound, the result in [7], in [8] and in [9] was inactive.

Regarding `N#Cc1c(Cl)c(Cl)c(Cl)c(C#N)c1Cl`, the call in assay [1] and in assay [8] was inactive. The AC50 is 13.5 µM (active) in assay [2]; 65.7 µM (active) in assay [3]; 36.6 µM (active) in assay [4]; 23.1 µM (active) in [5]; 50 µM (active) in [6]; 21.2 µM (active) in assay [7]. In [9], the concentration at half-maximal activity (AC50) is 15.2 µM (active).

As for `CNC(=O)/C=C(\C)OP(=O)(OC)OC`, the compound was called inactive in assay [1], in assay [2], in [3], in [4], in [5] and in [6]. The compound was called inactive in [7], in assay [8] and in [9].

Regarding `CNC(=O)Oc1ccccc1OC(C)C`, the outcome in assay [1], in assay [2], in assay [3], in assay [4], in assay [5] and in [6] was inactive. Besides, the result in assay [7], in [8] and in assay [9] was inactive.

As for `CC1(C)C(C=C(Cl)Cl)C1C(=O)OC(C#N)c1ccc(F)c(Oc2ccccc2)c1` (stereo not given), the result in assay [1], in assay [2], in [3], in assay [4], in assay [6] and in assay [7] was inactive. Besides, the compound was classed as inactive in [8] and in assay [9]. For the same compound, the AC50 in [5] was 37.7 µM (active).

As to `O=C(O)COc1ccc(Cl)cc1Cl`, the result in assay [1], in [2], in assay [3], in [4], in assay [6] and in assay [7] was inactive. In addition, the call in assay [8] and in [9] was inactive. Moreover, in [5], the AC50 was 43.4 µM (active).

On to `ClC1C(Cl)C(Cl)C(Cl)C(Cl)C1Cl` (stereo not given), for which the call in [1], in assay [2], in [3], in assay [4], in assay [6] and in [7] was inactive. Further, the result in [8] and in [9] was inactive. The AC50 in [5] was 27.3 µM (active) and 19.9 µM (active).

On to `COP(=S)(OC)Oc1ccc(SC)c(C)c1`, for which the compound was called inactive in assay [1], in assay [2], in assay [3], in assay [4], in assay [6] and in assay [7]. Also, the call in assay [8] and in [9] was inactive. Besides, the AC50 in assay [5] was 28.8 µM (active).

Consider `COP(=S)(OC)Oc1ccc([N+](=O)[O-])cc1`, for which the outcome in [1], in [2], in assay [3], in assay [4], in [6] and in [7] was inactive. Further, the compound was classed as inactive in [8] and in assay [9]. Moreover, in assay [5], the concentration at half-maximal activity (AC50) is 44.2 µM (active).

Consider `Cc1[nH]c(=O)n(C(C)(C)C)c(=O)c1Cl`, for which the compound was called inactive in [1], in assay [2], in assay [3], in assay [4], in assay [6] and in assay [7]. For the same compound, the compound was called inactive in [8]. Also, the concentration at half-maximal activity (AC50) in [5] was 24.1 µM (active); in assay [9] it was 50 µM (active).

Turning to `CCCN(CCOc1c(Cl)cc(Cl)cc1Cl)C(=O)n1ccnc1`, the AC50 in assay [1] was 30.5 µM (active); in [2] it was 89.8 µM (active); in [3], 32.1 µM (active); in assay [4], 33 µM (active); in [5], 2.56 µM (active); in assay [6], 85.2 µM (active). The AC50 was 88.7 µM (active) in [7] and 45.8 µM (active) in [8]. The call in assay [9] was inactive.

For `COP(=O)(OC)OC=C(Cl)Cl`, the compound was called inactive in assay [1], in [2], in assay [3], in assay [4], in assay [5] and in [6]. The compound was called inactive in assay [7], in assay [8] and in assay [9].

Regarding `Clc1ccccc1-c1nnc(-c2ccccc2Cl)nn1`, the call in assay [1], in assay [2], in assay [3], in assay [4], in [6] and in [7] was inactive. Besides, the compound was classed as inactive in assay [8] and in [9]. In addition, the AC50 in assay [5] was 12.8 µM (active).

In the case of `O=C(Nc1ccccc1)Nc1cnns1`, the compound was classed as inactive in assay [1], in [6], in [7], in assay [8] and in assay [9]. Also, the half-maximal activity concentration (AC50) was 74.7 µM (active) in [2], 50 µM (active) in [3], 73.5 µM (active) in assay [4] and 73.6 µM (active) in assay [5].

In the case of `CCc1ccc(C(=O)NN(C(=O)c2cc(C)cc(C)c2)C(C)(C)C)cc1`, the call in assay [1], in assay [2], in [3], in [5], in assay [6] and in assay [7] was inactive. Moreover, the result in assay [8] and in assay [9] was inactive. Also, the AC50 in assay [4] was 81.9 µM (active).

As to `CC(C)N(C(=O)COc1nnc(C(F)(F)F)s1)c1ccc(F)cc1`, the call in assay [1], in [2], in assay [6], in assay [7], in [8] and in [9] was inactive. Further, the AC50 in [4] is 40.7 µM (active); in assay [5], 50 µM (active).

Consider `CN1CSC(=S)N(C)C1`, for which the outcome in assay [1], in [2], in assay [3], in [4], in assay [6] and in [7] was inactive. In addition, the compound was called inactive in assay [8] and in assay [9]. The AC50 in [5] is 28.4 µM (active).

Consider `O=S1OCC2C(CO1)C1(Cl)C(Cl)=C(Cl)C2(Cl)C1(Cl)Cl` (stereo not given), for which the AC50 in [1] was 79.1 µM (active); in assay [3], 52.3 µM (active); in assay [4] it was 83.4 µM (active); in assay [5] it was 50 µM (active). Besides, the compound was classed as inactive in assay [2], in [6], in assay [7], in assay [8] and in assay [9].

For `N#CN`, the result in assay [1], in [2], in assay [3], in [4], in assay [5] and in assay [6] was inactive. Besides, the outcome in [7], in assay [8] and in assay [9] was inactive.

As to `CC(C)(C)C(O)C(Oc1ccc(Cl)cc1)n1cncn1` (stereo not given), the result in [1], in [2], in [3], in [4], in assay [6] and in assay [7] was inactive. The call in assay [8] and in [9] was inactive. Moreover, the half-maximal activity concentration (AC50) in assay [5] was 23.1 µM (active) and 18.4 µM (active) and 22 µM (active).

Consider `CCN(CC)C(=O)SCc1ccc(Cl)cc1`, for which the compound was called inactive in [1], in assay [2], in assay [3], in assay [4], in assay [6] and in assay [7]. Besides, the compound was called inactive in assay [8] and in assay [9]. Further, the AC50 in [5] is 41.6 µM (active).

For the compound `CC(C)OC(=O)Nc1cccc(Cl)c1`, the compound was classed as inactive in assay [1], in [2], in assay [3], in [4], in [6] and in assay [7]. Besides, the outcome in assay [9] was inactive. Further, the AC50 in assay [5] and in assay [8] was 50 µM (active) throughout.

For `CCC(C)(NC(=O)c1cc(Cl)c(C)c(Cl)c1)C(=O)CCl` (stereo not given), the call in assay [1], in assay [7] and in assay [9] was inactive. Besides, the AC50 in [2] is 77.8 µM (active); in [3], 71 µM (active); in assay [4] it was 80.2 µM (active); in assay [5], 50.2 µM (active); in [6] it was 86.5 µM (active); in assay [8], 89.8 µM (active).

In the case of `CCOC1Oc2ccc(OS(C)(=O)=O)cc2C1(C)C` (stereo not given), the AC50 is 87.1 µM (active) in [1]; 76.1 µM (active) in [2]; 74.1 µM (active) in assay [3]; 78.3 µM (active) in [4]; 50 µM (active) in [5]; 50 µM (active) in assay [7]. For the same compound, in assay [8], the AC50 was 89.7 µM (active). The compound was classed as inactive in assay [6] and in assay [9].

(Values after PubChem BioAssay (EPA / NIEHS).)
